Source: PubChem
A selection: hits, their analogues and other compounds. The true share with any hit is near 1.6%.
gsp antagonist = gsp mutant antagonism; AID 624288; actives 0.4% (n = 340,000); gsp-mutant cells, cAMP HTRF, 30 min; Potency, µM (titrated, usually from 76.9 µM), usual class: inhibitors; calls by dose curve; cell line not stated here;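 also: intracellular cAMP measured with PDE inhibitor Ro 20-1724 present during compound exposure; nearly all actives have a fitted effect of over 65% in size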
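HTRF cAMP measurement after 30 min RT detection following 30 min, 37C compound treatment alongside […] (added as 300 uM solution) in G418-selected cells seeded at 2000/well and grown 16–24 h.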
gsp ag = activates gsp, the McCune-Albright syndrome mutation. Potency, µM (doses to about 76.9 µM), actives largely listed as activators. gsp mutant cells, cAMP HTRF, 30 min. AID 624287. actives 0.13% (n = 340,000); active = well fitted activation curve with a large enough effect; inconclusive = small, poorly fitted or top-dose-only effect, or another doubt; inactive = no such curve, though single readings can be large or run the other way; cell line not stated here;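 also: phosphodiesterase inhibitor Ro 20-1724 added with compounds to block cAMP breakdown; nearly all actives have a fitted effect of over 60% in size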
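Cells in DMEM/10% FBS with G418 were pretreated with compounds in DMSO plus […] (300 uM stock) for 30 min at 37C. cAMP was measured by HTRF (cAMP-d2 plus anti-cAMP antibody-K) after 30 min at room temperature.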
FUS yeast rescue = rescues growth of FUS-expressing yeast; actives 0.24% (n = 390,000); AID 1347120; Potency, µM (highest dose often 76.6 µM), most hits filed as activators; S. cerevisiae FUS-expressing, growth rescue, OD600, 24 h; also: nearly all actives have a fitted effect of over 55% in size
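Cultures pregrown in 2.5% raffinose medium are shifted to minimal medium containing 2% galactose to express toxic FUS. Compounds are tested at several concentrations. After 24hr at 30C, growth is quantified at 600 nm absorbance.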
ALOX12 inh = blocks human arachidonate 12S-lipoxygenase. AID 1671190. purified 12hLO, xylenol orange hydroperoxide absorbance. Potency, µM (highest dose often 108 µM), actives largely listed as inhibitors. P18054. actives 1.1% (n = 580,000)
Target sequence (P18054 whole entry, looked up): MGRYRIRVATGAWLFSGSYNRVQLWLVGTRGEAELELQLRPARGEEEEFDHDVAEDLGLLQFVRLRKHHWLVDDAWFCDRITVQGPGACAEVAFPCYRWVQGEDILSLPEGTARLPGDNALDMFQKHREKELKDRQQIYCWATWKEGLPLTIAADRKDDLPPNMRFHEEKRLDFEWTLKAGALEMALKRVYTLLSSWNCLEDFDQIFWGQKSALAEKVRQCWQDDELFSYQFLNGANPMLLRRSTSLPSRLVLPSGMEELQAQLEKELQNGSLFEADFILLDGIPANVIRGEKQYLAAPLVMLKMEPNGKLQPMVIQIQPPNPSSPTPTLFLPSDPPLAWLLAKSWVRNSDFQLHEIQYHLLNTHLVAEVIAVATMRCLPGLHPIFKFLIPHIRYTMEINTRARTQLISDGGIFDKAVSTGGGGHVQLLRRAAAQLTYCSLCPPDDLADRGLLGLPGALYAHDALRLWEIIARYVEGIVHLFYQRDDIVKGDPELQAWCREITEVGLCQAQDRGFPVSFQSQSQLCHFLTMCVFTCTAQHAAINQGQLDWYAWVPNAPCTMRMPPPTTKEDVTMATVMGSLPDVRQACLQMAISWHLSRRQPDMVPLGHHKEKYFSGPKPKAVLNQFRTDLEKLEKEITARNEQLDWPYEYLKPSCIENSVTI
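Purified human 12hLO at 150 nM in 25 mM Hepes, 0.01% Triton X-100, pH 7.0, preincubated 15 min at room temperature with compound. Reaction started with 40 uM arachidonic acid, 30 min at room temperature. Hydroperoxide measured by Fe-xylenol orange, 573/405 nm absorbance ratio.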
Mito fusion yeast = inhibitors of mitochondrial division or activators of mitochondrial fusion; S. cerevisiae fusion-defective mutant growth rescue, CellTiterGlo 48 h; Potency, µM (highest dose often 46.1 µM), actives largely listed as activators; actives 0.23% (n = 320,000); AID 485298; also: nearly all actives have a fitted effect of over 45% in size
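Read-out: ATP-based luminescence (CellTiterGlo, 10 min ambient) reporting growth of fusion-defective ts yeast after 48 hours at 37C on glycerol/ethanol YPEG medium in the presence of compound.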
Hits are given with their value; i = inactive; ? = inconclusive; nt = no result shown; ! = not active in a repeat; [ ] = remark or other dose. Unless noted, calls follow the shape of the dose curve; as a rule, active = well fitted curve in the direction sought with a large enough effect; inconclusive = small, poorly fitted or top-dose-only effect, or another doubt; inactive = no such curve, though single readings can be large; an effect the other way counts as inactive or inconclusive.

SMILES	gsp antagonist	gsp ag	FUS yeast rescue	ALOX12 inh	Mito fusion yeast
CC1CCN(C(=O)C2CCCCN2S(=O)(=O)c2cccc([N+](=O)[O-])c2)CC1 (stereo not given)	50.1µM	i	i	i	i
COc1cccc(-c2coc3c(C)c4oc(=O)c(CCC(=O)O)c(C)c4cc23)c1	?	i[15.4 µM]	?	i	i
Oc1ccc(-c2nc(C3CC3)nc3c2CCN(Cc2ccc(F)cc2)CC3)cc1	nt	nt	nt	i	nt
COc1cc(C(=O)Nc2cc3c(cc2N2CCCCC2)n(C)c(=O)n3C)cc(OC)c1OC	i	i	i	i	13µM
O=C1NC(=Nc2ccccc2)S/C1=C\C=C\c1ccco1	i	i	i	50µM	i
COc1cc2ccc(=O)oc2cc1O	i	?	i	i	i
CC1CCc2sc(C(=O)N/N=C/c3ccc(O)cc3)cc2C1 (stereo not given)	i	i	i	28.2µM	i
COC(=O)c1sc(N2C(=O)C(O)=C(C(=O)c3ccc(C)o3)C2c2ccc(OC)c(OC)c2)nc1C (stereo not given)	i	3.55µM	?	nt	i
Cc1cc(C)c2c(CN3CCCCC3C)cc(=O)oc2c1 (stereo not given)	i	i	i	?	i
c1csc(-c2nn3c(Cn4cnc5ccccc54)nnc3s2)c1	i	i	i	?	i
COCCNC(=O)c1cn(C)c2ccc(S(=O)(=O)N(C)C3CCCCC3)cc2c1=O	11.2µM	i	i	i	i
CCn1ncc(Br)c1C(=O)Nc1sc2c(c1C(N)=O)CCC2	i	i	i	i	20µM
O=C1NC2(CCN(Cc3ccncc3)CC2)COc2ccccc21	nt	nt	nt	i	nt
CC1CC2=C(NC(=S)NC2c2cccc(F)c2)/C(=C/c2cccc(F)c2)C1 (stereo not given)	i	i[15.4 µM]	i	28µM	i
CCCCCC/C(=C\C=N\NC(N)=O)c1ccccc1	nt	nt	nt	i	nt
CC(C)c1nc(N2CCN(C(=O)C(=O)NCCc3ccccc3)CC2)c(C#N)c2c1CCCC2	nt	nt	nt	i	nt
N#Cc1ccc2c(c1)OCCO2	nt	nt	nt	8.9µM	nt
COC(=O)C1=C(C)N(C)C(=O)NC1c1cccc(Cl)c1Cl (stereo not given)	nt	nt	nt	i	nt
CCc1ccc2nc(N(CCN(C)C)C(=O)c3ccc4ncsc4c3)sc2c1	i	i[15.4 µM]	i	35µM	i
Cc1cc(N2CCCC2=O)cc(C)c1S(=O)(=O)NCCOc1ccc(C(C)(C)C)cc1	25.1µM	i	i	?	i
CC(=O)c1ccc(NC(=O)CSc2nnc(-c3ccco3)c(-c3ccco3)n2)cc1	i	i	?	?	i
O=C1C(=Cc2ccco2)CCC1=Cc1ccco1	i	i[15.4 µM]	i	35µM	nt
O=C(c1ccccc1)N1Cc2[nH]cnc2C[C@H]1c1nc(-c2ccncc2)no1	nt	nt	nt	i	nt
CCc1ccc(NC(=O)C2=C(C)NC(Nc3nc4ccccc4o3)=NC2c2ccccc2)cc1 (stereo not given)	nt	nt	nt	i	nt
O=c1nc2s/c(=C\c3ccc(-c4ccccc4[N+](=O)[O-])o3)c(=O)n2nc1-c1ccccc1	i	i	nt	11µM	i
SMILES	gsp antagonist	gsp ag	FUS yeast rescue	ALOX12 inh	Mito fusion yeast
C[N+]1(CC[N+]2(C)CCCCC2)CCCCC1	nt	nt	nt	4µM	nt
Cc1nc([C@@H]2CN(S(=O)(=O)c3ccc4c(c3)CCCC4)C[C@H]2C(N)=O)n[nH]1	nt	nt	nt	i	nt
O=C1ON=C(c2ccccc2)/C1=C/c1ccc(O)cc1	?	i	i	45µM	i
Cc1ccccc1Cn1nnc2c(=O)[nH]c(C3CCCN(C(=O)c4ccc(C(C)(C)C)cc4)C3)nc21 (stereo not given)	nt	nt	?	i	nt
COc1ccc(N2CCN(C(=O)CN(c3cccc(Br)c3)S(C)(=O)=O)CC2)cc1	i	i	i	i	i
O=S(=O)(Nc1nc2ccccc2nc1NC1CC1)c1ccccc1	nt	nt	nt	i	nt
COc1ccc(S(=O)(=O)N2CCN(C(=O)C3COc4ccccc4O3)CC2)cc1 (stereo not given)	i	?	i	40µM	i
Cc1nc2c(c(C)c1CCC(=O)NCCN1CCCCCC1)c(=O)n(C)c(=O)n2C	nt	nt	nt	i	nt
Cc1ccc(Cn2cccc(NS(C)(=O)=O)c2=O)cc1	i	i[15.4 µM]	i	7.08µM	i
Cc1ccc(S(=O)(=O)N2CCN(Cc3cc(=O)oc4cc(O)c(Cl)cc34)CC2)cc1	nt	nt	nt	45µM	nt
Cc1cc(C)nc(NNS(=O)(=O)c2ccc(Cl)cc2)n1	i	i	nt	?	nt
O=C1N/C(=N/N=C/c2ccco2)SC1Cc1ccccc1 (stereo not given)	i	i	i	i	i
Cc1sc2ncnc(N3CCC(C(=O)NNC(=O)COc4ccc(Cl)cc4)CC3)c2c1C	32µM	?	?	i	nt
COc1ccc(NC(=S)N/N=C2\CC(C)(C)Oc3ccc(O)cc32)cc1	i	i	i	32µM	i
COc1ccc(O)c(CN2CCN(C/C=C/c3ccccc3)CC2)c1	i	i	i	?	i
CO/N=C/c1ccc(N2CCN(C(=O)c3ccc(F)cc3)CC2)c([N+](=O)[O-])c1	35µM	i	i	i	i
CC(C)c1c(C(=O)N/N=C/c2ccc(OCc3ccccc3)cc2)nnn1-c1nonc1N	i	?	i	i	i
CCOC(=O)CSc1nnc(NC(=O)CN2CCCCC2)s1	i	i	i	6.3µM	i
N#C/C(=C\c1ccc([N+](=O)[O-])o1)C(=O)Nc1ccc(F)cc1	i	i[15.4 µM]	i	44.7µM	i
CC/C(=N/Nc1cccc(C)c1)c1cnnc(SC)n1	i	i	nt	7.9µM	i
Cc1ccc(C(=O)OC2CCOC2=O)s1 (stereo not given)	nt	nt	nt	i	nt
O=C(NCCS(=O)(=O)N1CCN(c2ccccc2F)CC1)c1ccc(C(F)(F)F)cc1	nt	nt	nt	i	nt
Clc1cccc(-c2nc3ccccn3c2Nc2ccc3c(c2)OCCO3)c1	nt	nt	i	6.31µM	nt
O=C(NCc1ccc(Cl)cc1)c1ccc(CSCc2cccc(Cl)c2)o1	nt	nt	i	i	nt
COCCNc1ncnc2c1cnn2-c1ccc(Cl)cc1	i	i	nt	14µM	i
SMILES	gsp antagonist	gsp ag	FUS yeast rescue	ALOX12 inh	Mito fusion yeast
CC1(C)CC(N2CCCC2)=CC(=[N+]2CCCC2)C1	i	?	i	39.8µM	i
COc1cc2c(cc1OC)CN(C(=O)/C=C/c1ccc([N+](=O)[O-])cc1)CC2	?	i	i	14µM	i
Cc1ccc(Nc2nc(-c3c(C)nc4ccccn34)cs2)cc1	?	i	nt	?	i
CC(=O)Nc1ccc2nc(SCc3ccc(Cl)cc3)sc2c1	nt	nt	nt	20µM	nt
COc1cccc(CNc2ncc(-c3ccc(Br)cc3)n2C)c1	nt	nt	i	8.9µM	i
CCc1cc(C(=O)NNC(=S)NC(=O)c2ccccc2)cs1	nt	nt	nt	40µM	nt
CC(C)[C@H]1NC(=O)[C@@H]2[C@@H](NC(=O)NC3CCCCC3)CCN2C1=O	nt	nt	nt	i	nt
O=C1ON=C(c2ccccc2)/C1=C\c1ccco1	i	i	i	6.3µM	i
O=C(CSc1nc2ccccc2[nH]1)N1CCN(S(=O)(=O)c2ccccc2)C1	nt	nt	nt	i	nt
Cc1cc(CN2CCC(CO)(Cc3ccccc3Cl)CC2)cc(C)c1O	nt	nt	nt	i	nt
